# Laboratory results from PubChem BioAssay (NCI).
# “And” between values parts separate entries of the source, which are not always exact repeats. Equal values may be shown once. This is part of a sample that, as a whole, favours compounds with a hit. Of some 83,000 tested, about 20% had one in any assay.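 96-well plates, one dose, 48 hours. Percent growth reported; active if below 10.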 A number with no mark means an inactive call. The source made the active and inactive calls.
# Test system: MDA-MB-468 breast
# Assay: NCI-60 one-dose screen, 48 h (100 = growth as untreated, 0 = no growth, -100 = all killed)
# Settings: 10 µM unless noted
row,SMILES,growth
1,Nc1ncc(-c2ccc3ncnc(Nc4cccc(Cl)c4F)c3c2)cn1,-5.52% (active)
2,CCCCCCCCCCCCCCCCNCCC[C@@H](C)[C@H]1CC[C@H]2[C@@H]3[C@H](OCCCN)C[C@@H]4C[C@H](OCCCN)CC[C@]4(C)[C@H]3C[C@H](OCCCN)[C@]12C,-55.2% (active)
3,COc1ccc(/C=C(/C(=O)N2CCN(c3ccccc3)CC2)c2cc(OC)c(OC)c(OC)c2)cc1N,11.7%
4,Nc1c(C(=O)Nc2c(Cl)cccc2Cl)sc2nc3c(cc12)CCCC3,82.3%
5,Cc1ccc(S(=O)(=O)N(CCc2ccc(Cl)cc2)S(=O)(=O)c2ccc(C)cc2)cc1,73.8%
6,O=C(/C=C1\C=CN(CCCCF)c2ccccc21)n1ccc2ccccc21,91.2%
7,CCCCCCc1nc2c(c(C)nn2-c2ccccc2)c2c1CCCCC2,127%
8,C=C1C(=O)O[C@H]2[C@H]1CC/C(C=Nc1c(N)cc(C(F)(F)F)cc1C(F)(F)F)=C\CC[C@@]1(C)O[C@@H]21,-58.1% (active)
9,COC1=CC(c2ccc[nH]2)=N/C1=C\c1[nH]c(C)c(C(=O)CCC(=O)Oc2ccc3c(c2)CCC2C3CC[C@]3(C)[C@@H](O)CC[C@@H]23)c1C (stereo not given in full),39.4%
10,C#Cc1nc(C2=C(C)C(O)CC2)cs1 (stereo not given),-91.7% (active)
11,COc1cc(/C=C2\Oc3cc(OCC(=O)c4ccccc4)ccc3C2=O)cc(OC)c1OC,97%
12,O=C(Cc1ccccn1)C(F)(F)C(F)(F)C(F)(F)F,115%
13,CCC(=C(c1ccc(OCCN(C)C)cc1)c1ccc(OCCN(C)C)cc1)c1ccc(Cl)cc1,-82.8% (active)
14,COc1ccc(C2CC(c3cnccn3)=NN2)cc1OC (stereo not given),105%
15,CN1CCC(n2cc(Nc3ncc4c(=O)n(-c5c(Cl)cccc5Cl)cc(Br)c4n3)cn2)CC1,12.7%
16,COc1ccc(-c2ccc3c(c2)sc2nc(-c4ccc(F)cc4)cn23)cc1,66.7%
17,O=C(c1ccccc1)C1OC1c1ccc([N+](=O)[O-])cc1 (stereo not given),29.2%
18,CCN(CC)c1ccc(-c2cc(-c3cc(OC)c(OC)c(OC)c3)nc(N3CCOCC3)c2C#N)cc1,32.9%
19,CCN(CC)CCOc1ccc(/C(=C(\C)c2ccc(Cl)cc2)c2ccc(Cl)cc2)cc1,70.6%
20,c1ccc2cc3c(Nc4ccc(N5CCOCC5)cc4)ccnc3cc2c1,87.9%

row,SMILES,growth
1,C=CCn1c(C)nc2cc(Nc3nc(N4CCCC4)nc4ccccc34)ccc21,105%
2,Cc1cc(-c2nnc(/C=C/c3ccc4c(c3)OCO4)o2)n[nH]1,54%
3,Cc1cc2cc3cc(C)c(N)cc3[n+](C)c2cc1N,-28.8% (active)
4,O=C(CSc1ccc(Cl)cc1)Nc1ccc(-c2nc3ccccc3s2)c(Cl)c1,52.1%
5,COc1ccc(C(=O)O)cc1.[Ag],93.9%
6,N#C/C(C(=O)c1ccccc1)=C1/C(=O)Nc2ccc(F)cc21,106%
7,CN(C)[C@@H]1C(=O)C(C(=O)NCc2nc3[nH]cnc(=S)c3[nH]2)=C(O)[C@@]2(O)C(=O)C3=C(O)c4c(O)cccc4[C@@](C)(O)[C@H]3C[C@@H]12,81.2%
8,COc1c(O)cc2c(c1CC=C(C)C)OC(=O)c1c(cc(O)c(CC=C(C)C)c1O)O2,27.9%
9,COc1cc(CNC(=O)CCCC/C=C/C(C)C)ccc1O,94.6% and 98.5%
10,Cc1ccc2c(c1)Nc1ccc(C)cc1C2(C)C,101%
11,CCN(CC)CCNc1ccc(C)c2sc3ccccc3c(=O)c12 (tested in a mixture with another compound),11.8% and 16.9%
12,Cc1nc2sc(C(=O)Nc3ccccc3)c(N)c2cc1C(=O)c1ccc(C(F)(F)F)cc1,107%
13,Nc1ncn([C@@H]2O[C@H](CO)[C@@H](O)C2(F)F)c(=O)n1,71.4%
14,COc1ccc(-c2cc(-c3cccc4ccccc34)n3c(n2)nc2ccccc23)cc1OC,63.2%
15,CCN(C(=O)Nc1cccc2ccccc12)c1ccccc1,99.7%
16,CC(C)C1=NOC(=O)C1=Cc1cn(-c2ccccc2)nc1-c1ccc(Cl)cc1,86.7%
17,Cc1sc2nc(NCCc3c[nH]c4ccc(Cl)cc34)[nH]c(=O)c2c1C,4.19% (active)
18,Nc1ncnc2c1c(-c1ccc(Oc3ccccc3)cc1)nn2C[C@H]1SSC[C@H]1O,-5.04% (active)
19,Cc1nc(Cl)cc(N(c2cc(Cl)nc(C)n2)c2ncc(C(=O)Nc3c(C)cccc3Cl)s2)n1,42.1%
20,COc1ccc2[nH]c(O)c(N=NC(=O)c3oc4ccccc4c3C)c2c1,19.9%
